Test results taken from PubChem BioAssay AID1508600 (Functional Genomics Laboratory (NCATS/FGL), 2020).
About 3,700 (7%) of roughly 53,000 sequences were called active.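 Rule for the calls: active = gene knockdowns whose robust z-score for IL-1 alpha signal is at least 2 or at most -2, so actives lie on both sides; inactive = the rest.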 Only a selection was taken, and actives are over-represented in it overall.

assay: Components of the Cytosolic LPS Sensing Pathway: Gene Identification via Genome-wide siRNA Screen; details: RAW264.7 macrophages, IL-1a HTRF, actives lie on both sides, screened at 100 nM (by protocol), cells primed 5 h with Pam3CSK4 first;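 note: robust z of the log signal after scaling to non-targeting control siRNA wells of the plate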
Outline: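 Knockdown: 100 nM siRNA, 48h, RAW264.7. Stimulation: Pam3CSK4 5 h, then LipidA via TransIT-TKO 24 h. Output: supernatant IL-1a HTRF, negative-control-normalized, log robust z-score; viability by CellTiter-Glo.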

z-score, inactive:
GCAAAAGCUAAUAAACUUGTT against Acox2 0.921
GCGCACAAGCCUUACUAAATT against Zfp560 0.0854
CCCUUGGUUAUGGAGAAAGTT against Mcoln2 -0.0392
GGGAAAAAAAAAAAUCACCTT against Syne3 -0.254
GGAGAAAAGCUGUAUACACTT against Tmem177 1.22
GGGUUUCUUCGUGUCUAUUTT against Pth2r 1.56
GGACUUCUUCGAUUGUUCUTT against Chchd1 0.475
GGGCAUAUUCACGAUCAAUTT against Fut2 1.43
CCCAAAGCCCUUUUAAACUTT against Hmbs 0.301
CCACUGGACAGGAACAAAGTT against Rims1 -1.2
CGUGUUCAGCGUAGAAACUTT against Ttll1 0.283
CCUUAUCUGGAGUGCGAGATT against Gpr158 0.452
GGGUAUGAUAUGUUAAUGATT against Ndufaf7 -0.434
GGAUGCUGAGCUUUCUGACTT against Fchsd1 0.476
GCUAGUUAAGAGGAGGCUGTT against Nob1 -0.252
CGAAGAGAAGUUAUUUGUATT against Mrps23 1.19
GGAAUCCUCUGAAUAACCUTT against Vmn1r172 -1.14
GGGCCAGAGUCAGAAAAGGTT against Ebp 1.98
GCCAUUAAGGAAAUGUUCUTT against Olfr426 -0.969
GGACACAACUCAUUUUCAGTT against Prg3 -1.61
GGAGAAAGUGAUUGACAUATT against Lpin2 -0.0579
CCUACAAGAACGAAGAUUUTT against Pla2g4d -1.67
GGGCACUCAAGUGUAUGUCTT against Hpx 0.224
GCAACUCAGAAUGUAGUGUTT against Gnai1 0.298
GCGAAGCGUGCUGCUAAGATT against Ccdc59 0.519
CCCUCCGUGUUUUUAAGAUTT against Tbl2 0.176
GGCUCCUAGCUGUUUCAGUTT against Hormad1 -1.62
CCAUACAGAGGUGACAGUUTT against Olfr816 -0.23
GCCUAUUUCCGUGAACCCGTT against Mgmt -1.04
GGAAGUUCAUCAUGAUAUCTT against Cxadr -0.108
GCUUGGGUAAUAGAAAUCATT against Btnl1 0.6
GGUGAAGACUUCCAGAAGGTT against Reg3a -0.186
GGCUUGGUGUUUUGAUUAGTT against Rogdi 1.6
GAAUUACACACAGGCCUGATT against Olfr1048 0.306
ACUCCUAUGAGCUAGCUGUTT against Krt42 0.919
GGCCUCAAAUACCAUAACATT against Zfp941 0.000237
GGUCUUCAGAUAAUCUUCCTT against Brinp1 1.91
GGAUAAUGAAGAAUGCCAATT against Abca4 -0.533
AAUCUUUUCGUGAAGGCACTT against Zfp948 0.84
GCUGUAAUGCUAAUGACAUTT against Gpr22 1.23
GGUAGAGAAGAACGGUACCTT against Mb21d2 1.08
GCGUUUGGGCCGGAAGAAATT against Smo 0.57
GGGAAAUGACCUUCAUUGGTT against Rbl2 1.05
GGAAGAGCCAGUGGUAUAATT against Ccdc171 0.164
CCUGUUAAUUGAUUACCUUTT against Pla2r1 1.03
GGCAGAUGUAUGAAAUCUUTT against Fancc -0.196
GGCCCAAGGAUCAAUUUAUTT against Zup1 0.914
GGAAAGACAAAAUCUAUGATT against Peg3 -0.777
GGUAUAAUUGGAAUUGUGATT against Morc1 -0.658
GGACACCUCGAGAUUCUCUTT against Actl11 -0.186
GCUAAUACUGAAAUCGAUGTT against Ccdc73 1.02
CCCGUAAGGUAACAAACCGTT against Polr3k -1.14
GGAGAAAUCAAGCAAAGAUTT against Soat1 -0.0846
GGAUUUGGCUAUAUCAACATT against Rfc2 -1.56
GGGUUUCACAGGCAAACAGTT against Suclg1 -0.904
GGAGAGACCACCCUUUCAGTT against Fahd2a -0.432
GGACAACCAAGGAAGAAACTT against Fam205c 0.816
GGUACAAACACGAUCAAGGTT against Aox4 0.654
GGCAUCAAGUCCAUUUUUGTT against Slc12a4 0.108
CGAUUGCUAAGGUGUUUGATT against Sfmbt1 -0.45
GCCAGCCUAAAAAAGAUACTT against Eef1g 0.254
CGCAUUUUCUCUCGAGCUUTT against Slc25a30 -0.34
GCAUCAUUAAGUGCUACCGTT against Pcdhac2 -0.263
GGAACAGAAACAAGGUUUUTT against Zfand2a 0.962
GGUAGACCUAGAACAGCACTT against Ttyh2 -0.495
CCGUGGCGUAUGUGAUCAATT against Map3k5 -0.249
GGGUACAGACGAUGUUUGATT against Unc45b 0.347
CCACCUAAUUUAUUGCUGUTT against Mafk 0.745
GCUUCAUGCACGGUUCUAUTT against Cib2 1.65
CGCCAGCAGAACUCAAAUATT against Gm11992 0.623
CCUCUGUUGAACCAUCAUUTT against Gpr21 0.127
GCCAUGAUACCUUGUUAUUTT against Plppr5 1.08
CCUUCUCUGCCUCGAUGAUTT against Cox14 -1.23
CCGGAGUCAGUAUCCAGAATT against Ndufaf4 -0.282
CCUGUUUCUGACCUAAUACTT against Syn1 -0.088
GCUAAACUUAAGUCCAUCATT against Supt7l -0.592
GGCACAACUGAUUUUGAAATT against Ifngr2 -0.362
GGAAAAAAACUUGCUGGAUTT against Ppp3ca -0.681
GUUUUGGAUUCCUCUGUCATT against Olfr1097 -1.69
GGCCCAUAUUUUAUUACCGTT against Galns -1.84
GGCGACGAAGUCACCUAUATT against Carhsp1 -0.0404
GGACAAGAUAGGAGGAGACTT against Abhd16a -0.776
GGCUGAAAGAUUGUAUUGATT against Rwdd2b -0.601
CGCAGCGACCAGCUUUCAATT against Srebf2 0.789
GCUUAGUUUAUGAGAAUGCTT against Ptprh -0.791
GGGAUGGCCAUAGAACAGATT against Echdc2 -0.211
GGAAUUAAAAGAGCUGGGCTT against Selenon 0.697

z-score, active:
AAUUCUGGACGAGGAGCAUTT against Abcc5 3.22
UCACAGUCAUCAUUGUUUCTT against Olfr825 -2.83
GGGAGCUGUUAACCUCAUCTT against Mthfr 3.34
GGGAGACGGCGAGGUUUUATT against Arl6ip4 2.89
GGACAAUUGAAAACUGCCUTT against Gpd1 2.95
GGAAGAAAACACCAUUUUUTT against Irf6 3.12
GGCAGUCACUGGCUAAAUGTT against Ugt2a1 2.13
GGGACGGAGAAAAGCUUUUTT against Olfr419 3.92
GGAGCAGUUACAGGAAAUCTT against Cdr2 -2.11
GCUUCAGUAUUUAUUUGCUTT against Usp28 2.27
GGGACUAAGAUGAAGCUGATT against Fam43a -2.18
GCCUAUGAUAAGUCUGUGUTT against Ifitm10 -2.25
GGAGCUGUUGAAAGAAUAUTT against Relt 2.63
GCAAAAUAGCCCAGUAUAATT against Pax6 -5.02
CCUGUGGAUCCAUUUGUUCTT against Tex15 -2.25
GCACAGUACCAUAACGGCUTT against Nampt -2.06
GCCAAGAAUAGCAUUACUGTT against Abraxas1 -2.45
CCAGUCAAAUAUCCAUUAGTT against Scgb2b26 -2.28
GCUGACCUUCAUUCAUAUATT against Vmn1r27 -2.06
CCAUCCUCAACAAGAUCGATT against Rab4b 2.25
GGGUCAUCGGAACAGAACUTT against Sult3a1 -2.26
